± gives the standard deviation of the averaged measurements.
Legend:
[1] = test system: DLD1; assay: cell viability (CellTiter-Glo) relative to plate median (fraction of plate median); higher = more viable cells; details: 10 µM, treatment time 24 h
In short: (§1)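 Kinase inhibitor library compounds were added at a final 10 µM for 24 h to colorectal cancer cells in 384-well plates, 24 h after seeding. The cells stably expressed lentiviral TCF/Wnt firefly luciferase reporters. Firefly luciferase and CellTiterGlo luminescence came from parallel plates, and each well was normalised to its plate median (webcellHTS2, additive, untransformed), averaged over two independent replicates.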

[2] = test system: HCT116; assay: as above; details: 10 µM; treatment time 24 h; reporter: TCF4/Wnt
In short: as §1

[3] = test system: SW480; assay: as above; details: 10 µM; treatment time 24 h; reporter: 7TFP
In short: as §1

[4] = test system: DLD1; assay: TCF/Wnt firefly luciferase reporter signal relative to plate median (fraction of plate median); higher = higher Wnt reporter signal; details: 10 µM, treatment time 24 h
In short: as §1

[5] = test system: HCT116; assay: as above; details: 10 µM; treatment time 24 h; reporter: TCF4/Wnt
In short: as §1

[6] = test system: SW480; assay: as above; details: 10 µM; treatment time 24 h; reporter: 7TFP
In short: as §1

Structure (SMILES)	cell viability ([1]; reporter: 7TFP)	cell viability ([1]; reporter: TCF4/Wnt)	cell viability [2]	cell viability [3]	TCF/Wnt firefly luciferase reporter signal ([4]; reporter: 7TFP)	TCF/Wnt firefly luciferase reporter signal ([4]; reporter: TCF4/Wnt)	TCF/Wnt firefly luciferase reporter signal [5]	TCF/Wnt firefly luciferase reporter signal [6]
CC(C)CC(=O)Nc1n[nH]c2c1CN(C(=O)C1CCN(C)CC1)C2(C)C	1.07 ± 0.028	1.27 ± 0.15	0.793 ± 0.13	1.32 ± 0.071	1.33 ± 0.26	2.31 ± 0.37	0.193 ± 0.053	0.836 ± 0.064
Cc1ccc(C(=O)Nc2ccc(CN3CCN(C)CC3)c(C(F)(F)F)c2)cc1C#Cc1cnc2cccnn12	0.835 ± 0.055	0.8 ± 0.0099	0.631 ± 0.14	1.01 ± 0.16	0.285 ± 0.064	0.466 ± 0.0028	0.292 ± 0.12	0.668 ± 0.098
CC(C)(O)CC(=O)NCCn1ccc2ncnc(Nc3ccc(Oc4cccc(C(F)(F)F)c4)c(Cl)c3)c21	1.04 ± 0.16	1.03 ± 0.089	1.17 ± 0.14	0.959 ± 0.058	1.16 ± 0.15	1.07 ± 0.18	0.902 ± 0.27	0.879 ± 0.5
COc1cc(Nc2ncc(F)c(Nc3ccc4c(n3)N(COP(=O)(O)O)C(=O)C(C)(C)O4)n2)cc(OC)c1OC	0.895 ± 0.046	0.896 ± 0.073	0.8 ± 0.055	0.919 ± 0.028	0.86 ± 0.098	0.919 ± 0.089	2.02 ± 1.6	0.588 ± 0.28
CC1(COc2ccc3c(c2)ncn3-c2ccc3cccc(N4CCC(N)CC4)c3n2)COC1	0.975 ± 0.02	1.14 ± 0.11	0.536 ± 0.13	1.02 ± 0.014	1.48 ± 0.25	1.73 ± 0.064	0.288 ± 0.11	1.64 ± 0.014
CO[C@@H](C(=O)N1Cc2[nH]nc(NC(=O)c3ccc(N4CCN(C)CC4)cc3)c2C1)c1ccccc1	1.09 ± 0.11	1.12 ± 0.071	0.823 ± 0.29	1.1 ± 0.042	1.23 ± 0.064	1.41 ± 0.014	0.388 ± 0.019	0.656 ± 0.083
Cc1csc(-c2nnc(Nc3ccc(Oc4ncccc4-c4ccnc(N)n4)cc3)c3ccccc23)c1	0.943 ± 0.042	1.03 ± 0.035	1.16 ± 0.071	1.03 ± 0.059	1.08 ± 0.11	0.866 ± 0.13	1.75 ± 0.14	0.983 ± 0.067
CNC(=O)CN1CCC(Oc2cc3c(Nc4cccc(Cl)c4F)ncnc3cc2OC)CC1	1 ± 0.081	1.01 ± 0.059	1.05 ± 0.028	0.893 ± 0.0042	0.943 ± 0.19	0.862 ± 0.35	0.656 ± 0.43	0.849 ± 0.07
OCCn1cc(-c2ccc3c(c2)CC/C3=N\O)c(-c2ccncc2)n1	1.05 ± 0.15	0.992 ± 0.11	0.979 ± 0.059	1.145 ± 0.0071	1.5 ± 0.53	1.45 ± 0.085	1.62 ± 0.45	1.7 ± 0.092
c1cncc(CN2CCC(n3ncc4c(N5CCOCC5)nc(-c5ccc6[nH]ccc6c5)nc43)CC2)c1	0.992 ± 0.17	0.9595 ± 0.005	0.858 ± 0.052	1.19 ± 0.078	0.532 ± 0.025	0.607 ± 0.042	0.897 ± 0.16	1.16 ± 0.014
COc1ccc(-c2ccc3c(N4CCOC[C@@H]4C)nc(N4CCOC[C@@H]4C)nc3n2)cc1CO	0.94 ± 0.14	0.921 ± 0.033	0.823 ± 0.12	1.17 ± 0.099	0.34 ± 0.042	0.4795 ± 0.0021	0.567 ± 0.08	0.829 ± 0.035

Source: the supplement of paper PMC6522484
